Compounds without any hit were thinned out: in the full panel of roughly 83,000, 20% have a hit.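 A percent growth of 40 corresponds to 60% growth inhibition; 0 means no net growth; -100 means all cells died. Active threshold: below 10.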 A number with no mark means an inactive call. Activity calls are given as the source filed them.
Columns and labels:
Experiment in all cases: NCI-60 one-dose screen, 48 h (100 = growth as untreated, 0 = no growth, -100 = all killed)
[1] = tested on: NCI-H23 lung; settings: 10 µM unless noted
[2] = tested on: NCI-H226 lung; settings: 10 µM unless noted
[3] = tested on: NCI-H322M lung; settings: 10 µM unless noted
[4] = tested on: NCI-H460 lung; settings: 10 µM unless noted
[5] = tested on: HOP-92 NSCLC; settings: 10 µM unless noted
[6] = tested on: NCI-H522 lung; settings: 10 µM
[7] = tested on: 786-0 renal; settings: 10 µM unless noted
[8] = tested on: COLO 205 colon; settings: 10 µM unless noted
[9] = tested on: DU-145 prostate; settings: 10 µM unless noted
[10] = tested on: K-562 leukemia; settings: 10 µM unless noted
[11] = tested on: MALME-3M melanoma; settings: 10 µM unless noted
[12] = tested on: MDA-MB-231 breast; settings: 10 µM unless noted
[13] = tested on: RXF 393 renal; settings: 10 µM unless noted
[14] = tested on: SF-268 CNS; settings: 10 µM unless noted
[15] = tested on: SF-295 CNS; settings: 10 µM unless noted
[16] = tested on: SF-539 CNS; settings: 10 µM unless noted
[17] = tested on: UACC-257 melanoma; settings: 10 µM unless noted
[18] = tested on: M14 melanoma; settings: 10 µM unless noted
[19] = tested on: A549/ATCC NSCLC; settings: 10 µM unless noted
[20] = tested on: HOP-62 NSCLC; settings: 10 µM unless noted

Row | Compound | growth [1] | growth [2] | growth [3] | growth [4] | growth [5] | growth [6] | growth [7] | growth [8] | growth [9] | growth [10] | growth [11] | growth [12] | growth [13] | growth [14] | growth [15] | growth [16] | growth [17] | growth [18] | growth [19] | growth [20]
1 | CC1c2ccccc2-c2ccccc2N1C (stereo not drawn) | 105% | 105% | 101% | 105% | 86.1% | 87.5% | 104% | 107% | 110% | 88.3% | 99.4% | 97.4% | 116% | 105% | 109% | 50.2% | 114% | 106% |  | 
2 | COCCOCCOCCOCCOc1ccc2c(c1)C(=O)c1nc3ncccc3c(=O)n1-2 | -40.1% (active) | -49.3% (active) | -88% (active) | -61.2% (active) | -18.7% (active) |  | -51.5% (active) | -85.9% (active) | -95.1% (active) | -92% (active) | -96.2% (active) | 23.8% | -72% (active) | -19.2% (active) | -97% (active) | -89.6% (active) | -83.9% (active) | -90.4% (active) | -77.4% (active) | 
3 | COc1cc(C2CC(C3C(=O)N(C)C(=O)N(C)C3=O)=NN2C=O)cc(OC)c1OC (stereo not drawn) | 97.3% | 95.8% | 91.2% | 99.9% | 105% |  | 108% | 98.7% | 111% | 88% | 109% | 103% | 109% | 102% | 98.1% | 104% | 78.3% | 84% | 75.1% | 
4 | COc1ccc([N+](=O)[O-])c(S(=O)(=O)c2ccc(Cl)cc2)n1 | 81.9% | 91.2% | 106% | 98.1% | 63.1% |  | 70.1% | 25.2% | 93.2% | 7.72% (active) | 11.8% | 68.1% |  | 92.4% | 95.3% | 82.8% | 94.9% | 60.5% | 99.2% | 
5 | COC(=O)N/N=C/c1coc2ccc(Cl)cc2c1=O | 99.4% | 84.7% | 99.2% | 102% | 1.24% (active) |  | 104% | 91.4% | 106% | 86.9% | 75.7% | 71.3% | 66.6% | 85.5% | 93.6% | 99.8% | 111% |  | 103% | 
6 | N#Cc1c(NC(=O)c2ccco2)[n+]([O-])c2cc(Cl)c(Cl)cc2[n+]1[O-] | 86.3% | 106% | 121% | 109% | 212% |  | 107% | 114% | 103% | 96.4% | 123% | 93.9% | 91.3% | 114% | 135% | 90.4% | 99.3% | 142% | 96.6% | 
7 | COc1ccc2c3c(ccc2c1)C(=O)/C(=C\O)CC3 | 96.7% | 106% | 110% | 102% | 96.4% |  | 103% | 105% | 111% | 82.7% | 135% | 102% | 119% | 93.6% | 107% | 96.4% | 101% | 122% | 109% | 
8 | CCCCCN(CCCCC)CCCNc1c2c(nc3ccc(Cl)cc13)CCCC2 | 30.7% | 50.8% | 73.8% | 34% |  |  |  | -11% (active) | 66.6% | 14.2% | 35.5% | 18.5% | 57.1% | 76.1% | 37.8% | 47% | 13.2% |  | 31.8% | 44.3%
9 | CCCCCCC(CC#N)(CCC)CCCC (stereo not drawn) | 110% | 96.7% | 113% | 98.9% | 73.9% |  | 108% | 129% | 121% | 106% | 100% | 106% | 106% | 115% | 39.5% | 85.3% | 104% | 110% | 103% | 
10 | CCCCCc1c(C)[nH]c(/C=C2\N=C(c3ccc[nH]3)C=C2Oc2ccccc2)c1C | -80.2% [100 µM] (active) | -38.2% [100 µM] (active) | -49.8% [100 µM] (active) | -38.6% [100 µM] (active) | -41.3% [100 µM] (active) |  | -76.3% [100 µM] (active) | -53.9% [100 µM] (active) | -68.1% [100 µM] (active) | -43.8% [100 µM] (active) | -44.7% [100 µM] (active) | -94.1% [100 µM] (active) | -57.2% [100 µM] (active) | -60.8% [100 µM] (active) | -57.7% [100 µM] (active) |  | -66.9% [100 µM] (active) | -96.7% [100 µM] (active) | -81.6% [100 µM] (active) | 
11 | Oc1ccccc1/C=N/N1CCCCCC1 | 101% | 91.5% | 108% | 127% | 50.4% | 104% | 110% | 122% | 108% |  |  | 96.1% | 101% | 99.9% |  | 113% | 129% | 118% |  | 
12 | CCSc1nc(-c2cccs2)n2nc(-c3ccco3)cc2n1 | 95% | 94.9% | 116% | 104% | 71.3% | 91.8% | 113% | 123% | 113% | 100% | 107% | 91.6% | 107% | 102% | 99.4% | 100% | 103% | 109% |  | 
13 | Cc1nn2c(/C=C3/C(=O)Nc4cc(Cl)ccc43)c(-c3ccccc3)nc2s1 | 34.9% | 95.2% | 31% | 13.6% | -27.8% (active) |  | -74.8% (active) | 21.8% | 33.4% | 23.5% | -64.6% (active) | 8.57% (active) | -18% (active) | 50.1% |  | -41.4% (active) | -29% (active) | 22.2% | -28.7% (active) | 
14 | CC(C)Cn1cnc2c(NCn3nc(-c4cc(Cl)cc(Cl)c4Cl)n(/N=C/c4ccc(Cl)cc4)c3=S)nc3ccccc3c21 | 80.9% | 73.4% | 81.6% | 99.1% | 45% |  | 90.7% | 94.6% | 106% | 53.8% | 109% | 73.4% | 80.7% | 102% | 71.9% | 90.4% | 77.2% | 104% | 77.9% | 
15 | c1ccc(CN=C(NCc2ccccc2)NCc2ccccc2)cc1 | 42.4% | 51.1% | 75.6% | 73.4% |  |  | 73.1% | 41.3% | 66.4% | 35.7% |  | 70.8% | 91.7% | 63.8% | 30% | 93.6% | -13.2% (active) | 52.9% | 47.3% | 78.6%
16 | COc1cc(-c2nnc(-c3nc(-c4cc(OC)c(OC)c(OC)c4)n4ccccc34)o2)ccc1N | 67.7% | 83% | 83.1% | 68.3% | 29.2% |  | 68.6% | 88.7% | 85.4% | 64.7% | 86.5% | 84.4% | 84.4% | 83.6% |  | 98.8% | 93.2% | 80.3% | 28.2% | 
17 | C=C(CN1CCc2c([nH]c3ccccc23)C1)c1ccc(C(=O)Nc2ccon2)cc1 | 85.9% | 92.7% | 125% | 101% | 31.5% | -15% (active) | 96% | 83.6% |  | 44.2% | 129% | 78.6% |  | 97.1% | 114% | 90% | 97.3% | 95.6% |  | 

Reference: PubChem BioAssay (NCI)
